This excerpt belongs to a sample that is enriched for hits.
Dicer processing: inhibitors of human Dicer processing of pre-microRNA. Q9UPY3. cat-ELCCA pre-miR-21 Dicer processing, chemiluminescence; active compounds read high. z-score at 25 µM. 6% of 47,000 active; in the data active means z-score above about 3, passing the limit was not always enough;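 further: plate controls were vehicle for no effect and no enzyme for full effect; higher signal means more uncleaved substrate so more Dicer inhibition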
* hit, by the source's call.

CCOC(=O)Cn1c(-c2ccccn2)nc2ccccc21 was read as Dicer processing -0.59.
O=C(O)c1ccc(Oc2ccc([N+](=O)[O-])cc2)cc1C(=O)O was read as Dicer processing -0.13.
For Cc1ccc(-n2[nH]c(C)c(C=Nc3ccc(Cl)cc3)c2=O)cc1 the results were Dicer processing 0.73.
`Cc1ccccc1CN1C(=O)C(O)(CC(=O)c2ccccn2)c2cc(Cl)ccc21` (stereo unspecified) gave Dicer processing 1.81.
For CCOc1cc(C2C(C#N)=C(N)Oc3n[nH]c(C)c32)ccc1OCc1ccc(Cl)cc1 (stereo unspecified) the results were Dicer processing -5.82.
`CCOC(=O)Nc1ccccc1C(=O)OC` gave Dicer processing 5.39*.
Screening CC(C)Nc1nc(NCCO)nc(N2CCOCC2)n1 returned Dicer processing 0.16.
`c1ccc(N2CCN(c3nc4ccccc4[nH]3)CC2)nc1` gave Dicer processing 3.48*.
Screening CCOc1ccc2nc(NC3=NCN(CCc4ccccc4)CN3)nc(C)c2c1 returned Dicer processing 0.7.
COc1cc(/C=N/N=C(N)N)cc(OC)c1OC was read as Dicer processing -1.52.
For CCOC(=O)c1cc(-c2ccccc2)sc1NC(=O)Nc1ccccc1 the results were Dicer processing -2.54.
Screening O=[N+]([O-])c1cc(C(F)(F)F)ccc1-c1ccc(C(F)(F)F)cc1[N+](=O)[O-] returned Dicer processing 1.83.
For O=C(COc1ccccc1Br)c1ccc(O)cc1O the results were Dicer processing 3.16*.
Nc1nc(Nc2ccccc2)sc1C(=O)c1ccc(F)cc1 was read as Dicer processing 1.68.
Screening Cc1cc(O)c2c(c1)C(=O)c1cc(O)cc(O)c1C2=O returned Dicer processing -0.78.
O=C(O)/C=C/C(=O)Nc1ccc(C(=O)O)c(O)c1 was read as Dicer processing 4.68*.
Screening CCOC(=N)c1ccc([N+](=O)[O-])s1 returned Dicer processing -0.35.
C=CC(=O)N1CN(C(=O)C=C)CN(C(=O)C=C)C1 was read as Dicer processing -0.7.
`C/C(=N\O)c1ccn(S(=O)(=O)c2ccc(Cl)cc2)c1` gave Dicer processing 0.09.
Screening Cc1ccc2oc(=O)n(CC(=O)O)c2c1 returned Dicer processing 1.29.
For CC1=C(C#N)C(c2ccc(F)cc2)C2=C(CC(c3ccccc3)CC2=O)N1 (stereo unspecified) the results were Dicer processing 1.12.
`Cc1c2n(c3ccccc13)CC/C2=N\Nc1ccc(Cl)cc1Cl` gave Dicer processing 0.93.
COc1cccc(CNCc2ccc3c(c2)OCO3)c1OC was read as Dicer processing -0.2.
`CCCS(=O)(=O)N1CCN(Cc2ccc(Br)cc2)CC1` gave Dicer processing 2.44.
COc1cc(C(=O)NC(=S)NC(N)=O)cc(OC)c1OC was read as Dicer processing -0.93.
Screening O=c1[nH]c(CN2CCOCC2)nc2ccccc12 returned Dicer processing 6.86*.
C=CCNC(=S)NNC(=O)c1oc2nc(-c3ccc(Cl)cc3)cc(-c3ccccc3)c2c1N was read as Dicer processing -0.9.
For COC(=O)C1=C(C)NC2=C(C(=O)CC(C)(C)C2)C1c1ccc(C)cc1 (stereo unspecified) the results were Dicer processing -0.27.
`O=c1[nH]c(=O)n(CCc2ccccc2)c2nc[nH]c12` gave Dicer processing 0.05.
For COc1ccc(-c2nc3n(n2)C(=O)CC(c2ccc(Cl)cc2)S3)cc1 (stereo unspecified) the results were Dicer processing 4.47*.
For FC(F)(F)c1ccnc(Oc2ccc(/C=N/NC(=S)Nc3cc(Cl)ccc3Cl)cc2)n1 the results were Dicer processing -0.58.
CSc1nc(C=Nc2cccc(Cl)c2)c(O)n1Cc1cccc(Cl)c1 was read as Dicer processing 1.6.
Screening COC(=O)c1sc(N(C)C)c(C#N)c1-c1ccccc1 returned Dicer processing -0.43.
For COc1cccc(C2/C(=C(\O)c3ccc(Cl)cc3)C(=O)C(=O)N2CCCn2ccnc2)c1 (stereo unspecified) the results were Dicer processing -0.27.
For COCCCN1C(=O)C(=O)/C(=C(\O)c2ccc(C)c(F)c2)C12C(=O)N(C)c1ccccc12 (stereo unspecified) the results were Dicer processing 45.5.
For CCCc1nn(C)c(C(N)=O)c1[N+](=O)[O-] the results were Dicer processing 5.52*.
For COc1ccc2c(c1)c(=O)oc1cc3occ(-c4ccc(C)cc4)c3cc12 the results were Dicer processing -1.04.
Screening COc1ccc(C2C(C#N)=C3N=C(N)c4ccccc4N3C3=C2C(=O)CC(C)(C)C3)c(OC)c1 (stereo unspecified) returned Dicer processing 2.96.
For Cc1ccc(NC(=O)c2ccsc2)cc1NS(C)(=O)=O the results were Dicer processing -2.15.
`CCCCC#Cc1ccc(C(=O)NNC(=S)NC)o1` gave Dicer processing 0.48.
`O=C(CSc1ncn[nH]1)N1CCc2ccccc21` gave Dicer processing 0.69.
`Cc1oc2ccc(NS(=O)(=O)c3ccc(Cl)cc3)cc2c1C(=O)O` gave Dicer processing 0.79.
For COC(=O)CN(C#N)c1nc(C)cc(C)n1 the results were Dicer processing 6.69*.
CC12CN3CC(C)(CN(C1)C3c1cc(Br)ccc1O)C2 (stereo unspecified) was read as Dicer processing 0.72.
For CSc1sc(C(=O)O)c(N)c1S(=O)(=O)C(C)C the results were Dicer processing -1.32.
COc1ccc(-c2nnc3c4ccccc4c(C)nn23)cc1S(=O)(=O)N(C)C1CCCCC1 was read as Dicer processing 0.88.
CCc1nnc2c3c4c(sc3ncn12)CC(C)CC4 (stereo unspecified) was read as Dicer processing -0.79.
`O=C(COc1ccc2c(c1)oc(=O)c1ccccc12)OCc1ccccc1` gave Dicer processing 4.55*.
For Cc1nc2sc(C(=O)c3ccc(Cl)cc3)c(N)c2c(C)c1C the results were Dicer processing 16.4.
Cc1cc(-n2c(=S)[nH]c3sc(C)c(C)c3c2=O)n(-c2ccccc2)n1 was read as Dicer processing 3.17*.
For CC(C)OC(=O)CSc1n[nH]c(=O)[nH]c1=O the results were Dicer processing 4.31.
For Cc1[nH]c2ccccc2c1C1(O)C(=O)N(Cc2ccc(Cl)cc2)c2ccccc21 (stereo unspecified) the results were Dicer processing 1.52.
O=C1NC(c2ccccc2)=N/C1=C/c1ccc(OCc2ccccc2)cc1 was read as Dicer processing -0.93.
For O=C1CCC(c2ccccc2)C(O)=C1C=Nc1cccc(C(F)(F)F)c1 (stereo unspecified) the results were Dicer processing 0.03.
Screening C(#Cc1ccccc1)CNCCc1c[nH]c2ccccc12 returned Dicer processing 4.09*.
CCCOC(=O)C1=C(C)NC2=C(C(=O)CC(c3ccc(Cl)cc3)C2)C1c1ccc(O)cc1 (stereo unspecified) was read as Dicer processing 4.66*.
Screening CCC12CN3CC(CC)(CN(C1)C3c1ccccc1F)C2=O (stereo unspecified) returned Dicer processing 1.38.
`Cc1ccsc1CNC(=O)CSCC(=O)O` gave Dicer processing -0.96.
For CCOC(=O)c1nc(COc2ccccc2Cl)no1 the results were Dicer processing -0.3.
For CCOC(=O)c1ccc2c(c1)[C@@H]1C=CC[C@@H]1[C@H](c1cccc(OC)c1OC)N2 the results were Dicer processing 0.9.
Screening COc1ccc2oc(-c3ccc(C)c(N)c3)nc2c1 returned Dicer processing 2.12.
O=C(CSc1ccccn1)N1CCc2ccccc2C1 was read as Dicer processing -1.24.

High-throughput results (PubChem)
